DT40 TDP1 no CPT: qHTS for Inhibitors of human tyrosyl-DNA phosphodiesterase 1 (TDP1): qHTS in cells in absence of CPT; 420,000 compounds, 15% hits; DT40 Tdp1-/- hTDP1 cells, no CPT, ATP luminescence, 48 h; Potency, µM (titrated, usually from 46.2 µM), for inactives: at the top dose activity change, negative = growth inhibition, hits mostly inhibitors; AID 686978, 2013; note: % is set by controls: 0 for no effect and ±100 for the full control effect; nearly all actives have a fitted effect of over 55% in size
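Compound effects on proliferation are scored in DT40 Tdp1-/-;hTDP1 cells in the absence of CPT. ATP levels (CellTiter-Glo luminescence) are recorded after a ≥48 hr, 37 °C incubation.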
TDP1 inh: blocks human tyrosyl-DNA phosphodiesterase 1; AID 485290; recombinant TDP1, AlphaScreen DNA substrate cleavage; Potency, µM (doses to about 130 µM), for inactives: top-dose activity change, negative = inhibition, usual class: inhibitors; Q9NUW8; 350,000 compounds, 0.28% hits; note: % is set by controls: 0 for no effect and ±100 for the full control effect; nearly all actives have a fitted effect of over 40% in size
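Tdp1 1 nM final; 15 min RT w/ cpd; substrate 15 nM, 5 min; beads 10 ug/ml, 10 min; AlphaScreen read. Neg ctrl: no enzyme.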
TDP1 cell CPT: growth inhibition of DT40 Tdp1-/-;hTDP1 cells with camptothecin (screen for TDP1 inhibitors) | chicken DT40 Tdp1-/-;hTDP1 cells + 20 nM CPT, ATP luminescence, 48 h | Potency, µM (titrated, usually from 46.2 µM), inactives show at the highest dose activity change, negative = growth inhibition, usual class: inhibitors | 420,000 compounds, 12% hits; note: % is set by controls: 0 for no effect and ±100 for the full control effect; nearly all actives have a fitted effect of over 55% in size
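Chicken DT40 Tdp1-/- cells complemented with human TDP1, 400 cells/well, exposed to compounds plus 20 nM camptothecin for at least 48 h at 37 C; viability read as ATP content by CellTiter-Glo luminescence.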
ClpP mod: qHTS Assay for Activators of ClpP; Potency, µM (doses to about 57.5 µM), for the others: top-dose activity change, negative = active; purified B. subtilis ClpP, FRET peptide cleavage, 20 min; ATP-dependent Clp protease proteolytic subunit (Bacillus subtilis (strain 168)), P80244; AID 651965, 2013; 340,000 compounds, 1.9% hits; active = well fitted falling curve with a large enough effect; inconclusive = small, poorly fitted or top-dose-only effect; inactive = no such curve, though single readings can be large or run the other way; note: the source files actives as falling curves though it sought activators and does not explain the sign; nearly all actives have a fitted effect of over 65% in size
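ClpP 10 microg/mL final, pH 8 Tris/KCl buffer with BSA, glycerol, Tween-20; compound pinned in; FRET-FV substrate; RT 20 min; Ex320/Em430; ΔFRET vs ADEP 5.8 microM, DMSO, no enzyme.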
* marks the source's active call; other numbers are inactive results; ? = inconclusive; · = no result given; ! = a repeat was not active. Most compounds without a hit are left out; they make up all but 17% or so of the library. Unless noted, calls come from the whole dose curve; as a rule, active = well fitted curve in the direction sought with a large enough effect; inconclusive = small, poorly fitted or top-dose-only effect, or another doubt; inactive = no such curve, though single readings can be large; an effect the other way counts as inactive or inconclusive. Potency is the fitted concentration of half-maximal effect.

SMILES	DT40 TDP1 no CPT	TDP1 inh	TDP1 cell CPT	ClpP mod
CCOC(=O)C1(CCCc2ccccc2)CCN(C(=O)Cn2nc(C)nc2C)CC1	?	·	23µM*	-2%
NC(Cc1ccc(Cl)cc1)c1csc(NC(=O)Nc2ccccc2)n1 (stereo not given)	15µM*	·	13µM*	0%
O=C(NC1CCCC1)C1C(c2ccc(C(F)(F)F)cc2)=Nc2ccccc2N1C(=O)c1cc2ccccc2[nH]1 (stereo not given)	13µM*	·	?	?
COc1ccc(/C=N/NC(=O)c2ccncc2)cc1CN1CCOCC1	-9%	·	-4%	·
COCC1CCCN(C(=O)c2cc(COc3cccc4cccnc34)on2)C1 (stereo not given)	-1%	1%	-1%	-19%
O=C(c1cc(COc2ccc3ncccc3c2)on1)N1CCCC(O)C1 (stereo not given)	21µM*	0%	?	·
O=C(NC1CCCCCCC1)c1cc(COc2ccc3ncccc3c2)on1	4.6µM*	2%	3.7µM*	·
Cc1ccc(C(C)C)cc1OCCn1cncn1	5%	6%	11%	0%
CN(C)c1ccc(P(=O)(COc2ccc([N+](=O)[O-])cc2)c2ccc(N(C)C)cc2)cc1	21µM*	5%	?	·
Cc1ccccc1Cn1c(CN2CCC(C(=O)NCc3ccc(Cl)cc3)CC2)cc2ccccc21	?	4%	?	-21%
Cc1noc(C)c1COc1ccc(C(=O)NNC(=O)c2ccccc2F)cc1	1.5µM*	0%	2.3µM*	0%
Cc1cccc(Cn2cnc3c(nnn3Cc3ccccc3F)c2=O)c1	28µM*	3%	?	1%
CCOC(=O)c1c(Oc2ccc(C(C)=O)cc2)nnc(-c2ccccc2)c1-c1ccccc1	26µM*	0%	21µM*	-4%
Cc1cc(OCC(=O)Nc2c(C(=O)c3ccccc3)oc3ccccc23)cc(C)c1Cl	2%	2%	10%	-3%
ON/C=N/C(=S)Nc1ncc(C(F)(F)F)cc1Cl	12µM*	11%	15µM*	·
O=C(Nc1cccc(Cl)c1N1CCOCC1)c1ccc([N+](=O)[O-])o1	?	2%	?	1%
CC(C)Oc1ccc(CNC(=S)Nc2ccccc2)cc1Cl	?	·	?	-1%
COc1ccc(/C(O)=C2/C(=O)C(=O)N(c3ncccn3)C2c2ccc(C(C)(C)C)cc2)cc1 (stereo not given)	·	-5%	·	·
Cc1cc(NC(=O)NCc2ccccc2)c(=O)n(Cc2ccc(F)cc2)c1	?	·	-101%	·
COc1cc(-c2n[nH]c(=O)o2)cc(OC)c1OC	-11%	2%	-2%	16µM*
S=C(NCCc1ccccc1)N1CCN(Cc2ccccc2)CC1	?	2%	29µM*	0%
CCOc1ccc2nc(SC3CC(=O)N(c4ccccc4)C3=O)sc2c1 (stereo not given)	3.7µM*	-4%	2.9µM*	4%
CCN(CC)c1nc(NC2CCN(C)CC2)c2cc(OC)c(OC)cc2n1	10µM*	·	5.6µM*	4%
S=C(NCc1ccco1)N/N=C/c1ccc(Cl)cc1	21µM*	5%	?	0%
COC(=O)CNC(=O)c1ccc(F)cc1	4%	6%	8%	?
SMILES	DT40 TDP1 no CPT	TDP1 inh	TDP1 cell CPT	ClpP mod
CN(C)CCN(Cc1cccs1)c1ccccn1	24µM*!	5%	?	-1%
CCCN(CC1CC1)c1nc(N)c2c(N)nc(OC)cc2c1C#N	23µM*	8%	16µM*	25µM*
Cn1ncc(Cl)c1C(=O)NC(=S)Nc1sc2c(c1C#N)CCCCC2	?	4%	21µM*	-1%
COc1ccc(C2=C(C)C(=NCCCN3CCN(c4cc(Cl)ccc4C)CC3)NS2(=O)=O)cc1	8.2µM*	9%	6.5µM*	-11%
Cc1cc2c(s1)c1cnn(Cc3cccc(F)c3)c(=O)c1n2C	·	-10%	·	·
Cc1cccc(OS(=O)(=O)NC(=O)OCC2CCCN3CCCCC23)c1 (stereo not given)	2%	1%	-6%	·
CCN(CC)CCN(C(=O)c1ccc2c(c1)CCCC2)c1nc2ccc(F)cc2s1	?	6%	?	·
Cc1cccc(Cn2cnc3c(nnn3Cc3ccc(F)cc3)c2=O)c1	?	7%	?	1%
COc1ccc(CNC(=O)c2sc(=O)n(Cc3ccccc3OC)c2C)cc1	?	·	?	-1%
O=C(CCn1c(=O)c2cccn2c2cccnc21)N1CCN(c2cccc(C(F)(F)F)c2)CC1	9.2µM*	8%	15µM*	-5%
CCOC(=O)NC1(NCc2ccccc2)Oc2ccccc2O1	21µM*	·	?	-4%
O=C1c2ccccc2C(=O)c2c1cccc2-n1nnc2ccccc21	-3%	·	12%	·
Cc1cc(C)c(NC(=O)CNC(=O)Cc2ccc(S(=O)(=O)N3CCOCC3)s2)c(C)c1	-9%	-1%	5%	-1%
CCOc1ccc(OCc2ccc(C(=O)N/N=C(\C)c3ccccn3)cc2)cc1	0.65µM*	9%	0.92µM*	·
CCOc1cc(C(=O)Nc2c(NC)c3ccccc3oc2=O)cc(OCC)c1OCC	-17%	-2%	1%	0%
COc1ccc(CCNC(=O)c2cc3c(=O)n4ccccc4nc3n(CC3CCCO3)c2=N)cc1 (stereo not given)	26µM*	·	21µM*	5%
COc1ccc(C2NCCc3c2[nH]c2ccccc32)cc1CN1CCc2cc(OC)c(OC)cc2C1C (stereo not given)	18µM*	·	?	-2%
CCC(=O)N1CCc2cc(Br)cc(S(=O)(=O)CCC(=O)NCCc3ccccc3)c21	?	6%	-4%	1%
CCN(CC)S(=O)(=O)c1ccc2c(c1)N(CC(=O)NCc1ccccn1)C(=O)CO2	22%	·	0%	-2%
CN1/C(=C/C=C(C#N)C#N)C(C)(C)c2ccccc21	1%	9%	-21%	-4%
COc1ccc(C(=O)Cc2ccc(OC)c(OC)c2)cc1	-21%	7%	-28%	-1%
C/C(=N/NC(=O)c1cccs1)c1ccco1	-19%	-3%	-7%	-1%
COc1ccc(-c2ccc(OC)c(OC)c2OC)c(OC)c1OC	?	·	?	-1%
Cc1nc2c(OCc3ccccc3)cccn2c1N(C)C(=O)C1CCCCC1	?	·	?	1%
O=C(Cc1ccc(Cl)cc1)NC1CCCCCC1	0%	·	-13%	-4%
O=C(N/N=C/c1ccc(F)cc1)c1c(O)c2ccccc2[nH]c1=O	5.2µM*	-3%	4.6µM*	2%
Cc1nn(C)c(C)c1NC(=O)CSc1nc(Cc2ccccc2)nc2c1cnn2-c1ccccc1	?	·	?	-1%
